Measurements from PubChem BioAssay (NCATS).

Biological target: Glucocorticoid receptor (Homo sapiens) (UniProt P04150)
Assay: GR-GFP Redistribution (AID 450)
Conditions: U2OS GR-GFP nuclear translocation, laser cytometry, 2 h;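 active means compounds whose dose series gives a full or clear partial fitted curve of increased nuclear translocation; inconclusive means weak partial curve or effect only at the top dose; inactive means no dose-dependent translocation response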
Potency means the concentration at half of the fitted maximal effect.

Sequence of Glucocorticoid receptor (Homo sapiens) (P04150 whole entry, looked up): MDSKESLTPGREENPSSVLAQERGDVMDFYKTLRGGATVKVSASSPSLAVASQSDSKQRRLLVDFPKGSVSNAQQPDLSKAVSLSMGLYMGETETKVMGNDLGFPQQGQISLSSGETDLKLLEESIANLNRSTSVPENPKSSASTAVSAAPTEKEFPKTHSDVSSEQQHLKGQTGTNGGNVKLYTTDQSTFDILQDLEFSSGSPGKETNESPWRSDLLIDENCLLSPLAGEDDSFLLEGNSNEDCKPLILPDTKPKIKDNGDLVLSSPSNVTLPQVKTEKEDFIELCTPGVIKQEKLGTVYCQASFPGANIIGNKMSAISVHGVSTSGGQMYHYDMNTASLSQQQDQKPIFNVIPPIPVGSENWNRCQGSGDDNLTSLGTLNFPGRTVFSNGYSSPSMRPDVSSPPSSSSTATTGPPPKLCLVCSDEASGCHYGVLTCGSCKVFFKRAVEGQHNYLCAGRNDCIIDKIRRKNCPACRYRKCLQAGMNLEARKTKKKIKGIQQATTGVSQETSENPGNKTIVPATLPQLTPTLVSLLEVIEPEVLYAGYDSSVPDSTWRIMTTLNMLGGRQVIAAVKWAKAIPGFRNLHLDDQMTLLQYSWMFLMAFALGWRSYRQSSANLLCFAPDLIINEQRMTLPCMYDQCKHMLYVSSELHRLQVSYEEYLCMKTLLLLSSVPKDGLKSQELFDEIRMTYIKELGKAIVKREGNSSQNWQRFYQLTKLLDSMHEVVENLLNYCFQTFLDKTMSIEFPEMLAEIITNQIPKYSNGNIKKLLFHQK

Potency, inactive:
CN(C)CCCN1c2ccccc2Sc2ccc3ccccc3c21 > 46 µM
ClC(=Nc1cccc2ccccc12)N(c1ccccc1)c1ccccc1 > 46 µM
Cc1ccc(-c2nc(-c3nccc4ccccc34)oc2-c2ccccc2)cc1 > 46 µM
COc1ccc2c(c1)N(CC[C@H]1CCCCN1C)c1ccccc1S2 > 46 µM
COc1ccc(Oc2ncc3nc(CCc4ccccc4)c(=O)n(C4CC4)c3n2)cc1 > 9.22 µM
Cc1nnc(S(=O)(=O)c2ccc(N=Nc3c(N)nc(N)nc3N)cc2)s1 > 46 µM
COc1ccc2c(=O)cc(-c3ccncc3)oc2c1OC > 46 µM
COc1cccc2c1[C@H](CO)N1[C@H](C#N)[C@@H]3C[C@H](C(=O)O)[C@@H]([C@@H]1C2)N3C > 46 µM
CN(C)CCCN1c2ccc3ccccc3c2Sc2cccc(Cl)c21 > 46 µM
COc1cccc(Nc2ncc3ncc(=O)n(C4CC4)c3n2)c1 > 9.22 µM
CN(C)CCCN1c2ccc(O)cc2Sc2ccc(Cl)cc21 > 46 µM
C=C(C)COc1ccc2c(c1)CCC1C2CC[C@]2(C)C(=O)/C(=N/O)CC12 (stereo not given in full) > 46 µM
CCCCNN > 46 µM
CC(CC(=O)O)(CC(=O)O)c1ccccc1 > 46 µM
OC[C@@H]1O[C@@H](N2CCN([C@@H]3O[C@@H](CO)[C@@H](O)[C@H](O)[C@H]3O)CC2)[C@@H](O)[C@H](O)[C@H]1O > 46 µM
